# Source: PubChem BioAssay (NCATS)
# Unmarked numbers belong to inactive results. Results filed as inconclusive are left out. Entries that show only a call come without a potency. Active and inactive are the calls of the source. Calls follow the shape of the dose curve; as a rule, active = well fitted curve in the direction sought with a large enough effect; inconclusive = small, poorly fitted or top-dose-only effect, or another doubt; inactive = no such curve, though single readings can be large; an effect the other way counts as inactive or inconclusive.
# Assays:
# [1] = Quantitative High-Throughput drug screen in 47 multiple myeloma cell lines against the NCATS MIPE library collection: OPM1_PLB cell viability assay (AID 1918989); also: nearly all actives have a fitted effect of over 40% in size; also: potency is read from the fitted curve at half-maximal effect
# Method in brief: (§1)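 ATP-based luminescence (CellTiter-Glo, 5 min RT incubation) quantified surviving cells following two days' treatment with MIPE 4.0 agents at 37 °C, 5% CO2.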
# [2] = Quantitative High-Throughput drug screen in 47 multiple myeloma cell lines against the NCATS MIPE library collection: XG6_PLB cell viability assay (AID 1919865); also: nearly all actives have a fitted effect of over 40% in size; also: potency is read from the fitted curve at half-maximal effect
# Method in brief: as §1
# [3] = Quantitative High-Throughput drug screen in 47 multiple myeloma cell lines against the NCATS MIPE library collection: PE2_PLB cell viability assay (AID 1919869); also: nearly all actives have a fitted effect of over 35% in size; also: potency is read from the fitted curve at half-maximal effect
# Method in brief: as §1
# [4] = Quantitative High-Throughput drug screen in 47 multiple myeloma cell lines against the NCATS MIPE library collection: PCM6_Riken cell viability assay (AID 1919870); also: nearly all actives have a fitted effect of over 30% in size; also: potency is read from the fitted curve at half-maximal effect
# Method in brief: as §1
# [5] = Quantitative High-Throughput drug screen in 47 multiple myeloma cell lines against the NCATS MIPE library collection: RPMI8226_ATCC cell viability assay (AID 1919871); also: nearly all actives have a fitted effect of over 30% in size; also: potency is read from the fitted curve at half-maximal effect
# Method in brief: as §1
# [6] = Quantitative High-Throughput drug screen in 47 multiple myeloma cell lines against the NCATS MIPE library collection: OPM2_DSMZ cell viability assay (AID 1919872); also: nearly all actives have a fitted effect of over 30% in size; also: potency is read from the fitted curve at half-maximal effect
# Method in brief: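 Myeloma cells (500 per well) were exposed to MIPE 4.0 compounds by pin transfer and incubated 48 hours at 37C, 5% CO2. Viability was read as ATP by CellTiter-Glo luminescence, normalised to DMSO (100%) and media-only (0%) wells.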
# [7] = Quantitative High-Throughput drug screen in 47 multiple myeloma cell lines against the NCATS MIPE library collection: KMS11_JCRBsus cell viability assay (AID 1919873); also: nearly all actives have a fitted effect of over 50% in size; also: potency is read from the fitted curve at half-maximal effect
# Method in brief: as §1
# [8] = Quantitative High-Throughput drug screen in 47 multiple myeloma cell lines against the NCATS MIPE library collection: KMS28BM_JCRB cell viability assay (AID 1919874); also: nearly all actives have a fitted effect of over 35% in size; also: potency is read from the fitted curve at half-maximal effect
# Method in brief: as §1
# [9] = Quantitative High-Throughput drug screen in 47 multiple myeloma cell lines against the NCATS MIPE library collection: SKMM1_PLB cell viability assay (AID 1919863); conditions: SKMM1 myeloma viability, CellTiter-Glo ATP, 48 h; viability: hits give low values; also: nearly all actives have a fitted effect of over 35% in size; also: potency is read from the fitted curve at half-maximal effect
# Method in brief: as §1
# [10] = Quantitative High-Throughput drug screen in 47 multiple myeloma cell lines against the NCATS MIPE library collection: VP6_DJ cell viability assay (AID 1919867); also: nearly all actives have a fitted effect of over 40% in size; also: potency is read from the fitted curve at half-maximal effect
# Method in brief: as §1
# [11] = Quantitative High-Throughput drug screen in 47 multiple myeloma cell lines against the NCATS MIPE library collection: U266_ATCC cell viability assay (AID 1919864); also: nearly all actives have a fitted effect of over 35% in size; also: potency is read from the fitted curve at half-maximal effect
# Method in brief: as §1
# [12] = Quantitative High-Throughput drug screen in 47 multiple myeloma cell lines against the NCATS MIPE library collection: XG1_PLB cell viability assay (AID 1919866); also: nearly all actives have a fitted effect of over 35% in size; also: potency is read from the fitted curve at half-maximal effect
# Method in brief: as §1
# [13] = Quantitative High-Throughput drug screen in 47 multiple myeloma cell lines against the NCATS MIPE library collection: UTMC2_PLB cell viability assay (AID 1919868); conditions: CellTiter-Glo ATP luminescence, 48 h; viability (% of DMSO control): at 45.8 µM (top of the series); also: nearly all actives have a fitted effect of over 55% in size; also: potency is read from the fitted curve at half-maximal effect
# Method in brief: as §1
# [14] = target: Cytochrome P450 3A4 (Homo sapiens) (UniProt P08684); test: qHTS for inhibitors of CYP3A4 against the NCATS DSHEA and TCM libraries (AID 1919971);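 also: inhibition lowers luminescence from luciferin made by CYP3A4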
# Chain of Cytochrome P450 3A4 (Homo sapiens) (P08684 whole entry, looked up, canonical isoform): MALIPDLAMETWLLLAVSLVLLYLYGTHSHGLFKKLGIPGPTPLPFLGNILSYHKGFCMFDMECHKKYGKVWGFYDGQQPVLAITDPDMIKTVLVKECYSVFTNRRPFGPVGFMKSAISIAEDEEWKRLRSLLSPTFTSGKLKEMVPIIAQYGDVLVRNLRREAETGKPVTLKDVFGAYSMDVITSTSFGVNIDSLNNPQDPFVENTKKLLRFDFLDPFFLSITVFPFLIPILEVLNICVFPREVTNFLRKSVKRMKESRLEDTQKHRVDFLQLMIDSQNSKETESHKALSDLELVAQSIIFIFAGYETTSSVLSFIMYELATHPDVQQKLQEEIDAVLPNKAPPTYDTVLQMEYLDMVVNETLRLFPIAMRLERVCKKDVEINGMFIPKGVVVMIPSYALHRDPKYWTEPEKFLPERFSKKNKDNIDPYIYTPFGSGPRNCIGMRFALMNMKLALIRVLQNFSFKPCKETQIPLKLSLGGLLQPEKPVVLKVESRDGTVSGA
# Method in brief: (§2)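 Isoform-specific enzyme and substrate levels; enzyme-free wells as background. Reaction: 1x NADPH regenerating system, 30-45 min, room temperature, shielded from light; luminescent detection reagent added, 30 min.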
# [15] = target: Cytochrome P450 2D6 (Homo sapiens) (UniProt P10635); test: qHTS for inhibitors of CYP2D6 against the NCATS DSHEA and TCM libraries (AID 1919972)
# Chain of Cytochrome P450 2D6 (Homo sapiens) (P10635 whole entry, looked up): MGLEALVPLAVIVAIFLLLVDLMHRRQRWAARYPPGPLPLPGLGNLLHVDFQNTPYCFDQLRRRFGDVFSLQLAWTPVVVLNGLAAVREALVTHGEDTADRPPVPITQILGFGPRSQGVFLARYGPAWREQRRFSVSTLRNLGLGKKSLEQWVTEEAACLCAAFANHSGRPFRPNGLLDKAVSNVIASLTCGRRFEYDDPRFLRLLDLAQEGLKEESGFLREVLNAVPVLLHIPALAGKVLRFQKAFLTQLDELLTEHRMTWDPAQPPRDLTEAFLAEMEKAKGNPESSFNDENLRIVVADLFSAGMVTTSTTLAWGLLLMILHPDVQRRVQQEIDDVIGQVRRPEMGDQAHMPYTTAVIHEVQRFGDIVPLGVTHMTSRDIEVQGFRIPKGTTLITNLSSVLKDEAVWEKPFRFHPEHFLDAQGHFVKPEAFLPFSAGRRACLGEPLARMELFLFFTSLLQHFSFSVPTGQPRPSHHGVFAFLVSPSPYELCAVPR
# Method in brief: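 qHTS, concentration–response format with most substances from 19.5 nM. CYP2D6 + pro-luciferin substrate, 15 min with compound, then 1x NADPH regen, 30–45 min RT dark. Glo detection 30 min, luminescence. Quinidine control.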
# [16] = target: Cytochrome P450 2C9 (Homo sapiens) (UniProt P11712); test: qHTS for inhibitors of CYP2C9 against the NCATS DSHEA and TCM libraries (AID 1919973);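 also: luminogenic pro-luciferin CYP2C9 substrate turned into luciferin with NADPH regeneration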
# Chain of Cytochrome P450 2C9 (Homo sapiens) (P11712 whole entry, looked up): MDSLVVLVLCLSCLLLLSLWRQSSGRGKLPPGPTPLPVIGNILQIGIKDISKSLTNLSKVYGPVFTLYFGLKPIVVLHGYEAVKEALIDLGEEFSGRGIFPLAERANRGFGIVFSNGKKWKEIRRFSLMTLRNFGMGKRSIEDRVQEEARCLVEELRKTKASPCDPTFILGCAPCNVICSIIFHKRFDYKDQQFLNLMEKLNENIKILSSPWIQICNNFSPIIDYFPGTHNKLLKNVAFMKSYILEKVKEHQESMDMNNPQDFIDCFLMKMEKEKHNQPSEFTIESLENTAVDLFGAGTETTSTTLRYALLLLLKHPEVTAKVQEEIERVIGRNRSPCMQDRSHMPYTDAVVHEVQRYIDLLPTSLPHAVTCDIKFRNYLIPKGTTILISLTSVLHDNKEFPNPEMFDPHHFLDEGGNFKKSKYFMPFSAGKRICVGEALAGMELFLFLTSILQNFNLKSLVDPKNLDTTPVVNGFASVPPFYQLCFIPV
# Method in brief: as §2
# [17] = KB-3-1 P-gp reporter qHTS against the NCATS DSHEA and TCM libraries (AID 1919975)
# Method in brief: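 Cell viability qHTS: 500 KB-3-1 cells/well, substances in titration, ~72 h, 37C; luminescent CellTiter-Glo read.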
# [18] = qHTS Counterscreen for compound interference against the NCATS DSHEA and TCM libraries (AID 1919978); conditions: firefly luciferase detection reagent interference, luminescence;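 also: compounds preincubated with 1 µM D-luciferin or buffer before detection reagent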
# Method in brief: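 Interference check: test samples were incubated with D-luciferin (final 1 uM) or buffer only for 15 min, room temperature, in a qHTS titration up to 39.8 uM, then developed with detection reagent and read by luminescence.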
# [19] = Dual reporter qHTS for agonist of Pregnane X Receptor (hPXR) against the NCATS DSHEA and TCM libraries: Fluorescence readout (AID 1920058)
# Method in brief: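 In this qHTS counter-read, reporter-bearing HepG2 cells in charcoal-stripped serum received substances for approximately 24 h before viability was assessed fluorometrically with CellTiter-Fluor.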
smiles,measurement,setting,value
CC(C)(C)C(=O)Oc1ccc2c(c1)nc(NC(=O)c1cccc([N+](=O)[O-])c1)n2CCCO,Potency,[1],inactive
same,Potency,[2],inactive
same,Potency,[3],inactive
same,Potency,[4],inactive
same,Potency,[5],18.7 µM (active)
same,Potency,[6],inactive
same,Potency,[7],inactive
same,Potency,[8],inactive
Cc1ccc(C(C)(O)c2nc3ccccc3s2)c(C)c1 (centres undefined),viability,[9],94%
same,Potency,[2],inactive
same,Potency,[10],inactive
same,Potency,[3],inactive
same,Potency,[4],inactive
same,Potency,[5],inactive
same,Potency,[6],inactive
same,Potency,[7],inactive
CCc1ccc(C=C2SC(=S)NC2=O)cc1,Potency,[1],inactive
same,Potency,[5],inactive
same,Potency,[6],inactive
same,Potency,[8],inactive
COc1cc(NC(=O)c2ccc(-c3ccc(Cl)cc3)o2)cc(OC)c1,viability,[9],155%
same,Potency,[11],1.66 µM (active)
same,Potency,[2],1.66 µM (active)
same,Potency,[12],3.32 µM (active)
same,Potency,[10],8.33 µM (active)
same,Potency,[13],10.5 µM (active)
same,Potency,[3],5.9 µM (active)
same,Potency,[4],5.9 µM (active)
same,Potency,[7],inactive
same,Potency,[8],inactive
c1ccc2c(-c3cnn4cc(-c5ccc(N6CCNCC6)cc5)cnc34)ccnc2c1,Potency,[9],9.35 µM (active)
same,Potency,[11],8.33 µM (active)
same,Potency,[4],0.935 µM (active)
O=c1[nH]cnc2c1ncn2[C@H]1CC[C@@H](CO)O1,viability,[9],151%
same,Potency,[11],inactive
same,Potency,[2],inactive
same,Potency,[3],inactive
same,Potency,[4],inactive
same,Potency,[6],inactive
same,Potency,[7],inactive
CO[C@H]1C[C@@H]2CC[C@@H](C)[C@@](O)(O2)C(=O)C(=O)N2CCCC[C@@H]2C(=O)O[C@H]([C@@H](C)C[C@@H]2CC[C@H](O)[C@H](OC)C2)CC(=O)[C@H](C)C=C(C)[C@@H](O)[C@@H](OC)C(=O)[C@H](C)C[C@H](C)C=CC=CC=C1C,viability,[9],82.9%
same,Potency,[2],inactive
same,Potency,[6],inactive
O=C(O)C(O)Cc1ccc(O)c(O)c1 (centres undefined),Potency,[9],11.8 µM (active)
same,Potency,[11],26.4 µM (active)
same,Potency,[2],inactive
same,Potency,[3],16.6 µM (active)
same,Potency,[5],26.4 µM (active)
same,Potency,[6],11.8 µM (active)
COc1cc(O)c2c(c1)C(=O)c1cc(C)cc(O)c1C2=O,viability,[9],131%
same,Potency,[2],inactive
same,Potency,[12],inactive
same,Potency,[3],inactive
same,Potency,[4],inactive
same,Potency,[5],inactive
same,Potency,[6],inactive
same,outcome,[14],inactive
same,outcome,[15],inactive
same,outcome,[16],inactive
same,outcome,[17],inactive
same,max response,[18],1.06%
same,outcome,[19],inactive
O=C(CCc1ccc(O)cc1)c1c(O)cc(O)cc1O[C@@H]1O[C@H](CO)[C@H](O)[C@H](O)[C@H]1O,viability,[9],101%
same,Potency,[11],inactive
same,Potency,[12],inactive
same,Potency,[3],inactive
same,Potency,[5],inactive
same,Potency,[6],9.35 µM (active)
COc1ccc(-c2coc3cc(O)cc(O)c3c2=O)cc1,Potency,[1],inactive
same,Potency,[12],inactive
same,Potency,[10],inactive
same,Potency,[4],inactive
same,Potency,[5],inactive
same,Potency,[6],inactive
same,Potency,[7],inactive
same,Potency,[8],inactive
Cc1cc(OCCCc2c(C(=O)O)n(Cc3cccnc3)c3c(-c4c(COc5ccc(N6CCN([S+](C)(=O)[O-])CC6)cc5)nn(C)c4C)cccc23)cc(C)c1Cl,Potency,[9],23.5 µM (active)
same,Potency,[11],3.32 µM (active)
same,Potency,[2],20.9 µM (active)
same,Potency,[3],18.7 µM (active)
same,Potency,[4],20.9 µM (active)
same,Potency,[6],10.5 µM (active)
same,Potency,[7],23.5 µM (active)
same,Potency,[8],23.5 µM (active)
CC[C@]1(O)C[C@@H]2CN(CCc3c([nH]c4ccccc34)[C@@](C(=O)OC)(c3cc4c(cc3OC)N(C=O)[C@@H]3C45CCN4CC=C[C@](CC)([C@H]45)[C@@H](OC(C)=O)[C@]3(O)C(=O)OC)C2)C1 (some centres undefined),Potency,[9],20.9 µM (active)
same,Potency,[11],23.5 µM (active)
same,Potency,[3],16.6 µM (active)
same,Potency,[6],23.5 µM (active)
O=C(O)c1c(Cl)c(Cl)c(Cl)c(Cl)c1-c1c2cc(I)c(=O)c(I)c-2oc2c(I)c(O)c(I)cc12,Potency,[1],9.35 µM (active)
same,Potency,[12],5.9 µM (active)
same,Potency,[10],14.8 µM (active)
same,Potency,[13],inactive
same,Potency,[3],6.62 µM (active)
same,Potency,[4],6.62 µM (active)
same,Potency,[7],6.62 µM (active)
CCOC(=O)O[C@]1(C(=O)OCCl)CC[C@@H]2[C@H]3CCC4=CC(=O)C=C[C@]4(C)[C@@H]3[C@@H](O)C[C@@]21C,viability,[9],124%
same,Potency,[2],inactive
same,Potency,[12],inactive
same,Potency,[10],20.9 µM (active)
same,Potency,[3],inactive
same,Potency,[4],inactive
same,Potency,[5],0.118 µM (active)
same,Potency,[6],inactive
same,Potency,[7],0.264 µM (active)
same,Potency,[8],inactive
CCCCCNC(=O)N1CCC(CN(Cc2ccc(Cl)cc2)Cc2ccc([N+](=O)[O-])s2)C1 (centres undefined),Potency,[9],18.7 µM (active)
same,Potency,[11],16.6 µM (active)
same,Potency,[3],23.5 µM (active)
same,Potency,[8],18.7 µM (active)
